According to PubChem BioAssay (NCATS):
Records with an inconclusive call do not appear. A call without a number means that no potency is given here. Calls of active or inactive are those of the source. Calls follow the shape of the dose curve; as a rule, active = well fitted cell-killing curve with a large enough effect; inconclusive = small, poorly fitted or top-dose-only effect, or effect the other way; inactive = no such curve, though single readings can be large or run the other way.

Key:
[1] = Quantitative High-Throughput drug screen in 47 multiple myeloma cell lines against the NCATS MIPE library collection: FR4_PLB cell viability assay (AID 1918924; also: nearly all actives have a fitted effect of over 35% in size)
Procedure, shortened: (§1)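 qHTS of the MIPE 4.0 collection: 500 myeloma cells/well, 48 h drug exposure at 37C in 5% CO2, then CellTiter-Glo for 5 min at room temperature before luminescence reading.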

[2] = Quantitative High-Throughput drug screen in 47 multiple myeloma cell lines against the NCATS MIPE library collection: EJM_DSMZ cell viability assay (AID 1918926; also: nearly all actives have a fitted effect of over 30% in size)
Procedure, shortened: (§2)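 Luminescent ATP measurement with CellTiter-Glo gives viability, scaled between DMSO-only wells (100%) and media-only wells (0%). Cells, 500 per well, faced library compounds for 48 hours at 37C.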

[3] = Quantitative High-Throughput drug screen in 47 multiple myeloma cell lines against the NCATS MIPE library collection: Karpas620_DSMZ cell viability assay (AID 1918959); also: nearly all actives have a fitted effect of over 30% in size
Procedure, shortened: as §1

[4] = Quantitative High-Throughput drug screen in 47 multiple myeloma cell lines against the NCATS MIPE library collection: KMM1_JCRB cell viability assay (AID 1918960); also: nearly all actives have a fitted effect of over 30% in size
Procedure, shortened: (§3)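 Each line was plated at 500 cells/well and treated 48 h with library drugs. Viability came from CellTiter-Glo luminescence relative to DMSO and cell-free medium controls.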

[5] = Quantitative High-Throughput drug screen in 47 multiple myeloma cell lines against the NCATS MIPE library collection: Delta47_JCRB cell viability assay (AID 1918925; also: nearly all actives have a fitted effect of over 45% in size)
Procedure, shortened: as §2

[6] = Quantitative High-Throughput drug screen in 47 multiple myeloma cell lines against the NCATS MIPE library collection: Karpas417_ECACC cell viability assay (AID 1918961); conditions: Karpas417 myeloma viability, CellTiter-Glo ATP luminescence, 48 h; viability (% of DMSO): at 45.8 µM (top of the series)
Procedure, shortened: as §2

[7] = Quantitative High-Throughput drug screen in 47 multiple myeloma cell lines against the NCATS MIPE library collection: AMO1_DSMZ cell viability assay (AID 1918927; also: nearly all actives have a fitted effect of over 30% in size)
Procedure, shortened: as §2

[8] = Quantitative High-Throughput drug screen in 47 multiple myeloma cell lines against the NCATS MIPE library collection: ARD_JJKsccE7 cell viability assay (AID 1918929)
Procedure, shortened: as §2

[9] = Quantitative High-Throughput drug screen in 47 multiple myeloma cell lines against the NCATS MIPE library collection: ARP1_JJKsccF8 cell viability assay (AID 1918928; also: nearly all actives have a fitted effect of over 40% in size)
Procedure, shortened: as §3
Potency is read from the fitted curve at half-maximal effect.

Row | Compound | Potency [1] | Potency [2] | Potency [3] | Potency [4] | Potency [5] | Potency [6] | Potency [7] | Potency [8] | Potency [9]
1 | O=C(NOCC(O)CO)c1cc(Br)c(F)c(F)c1Nc1ccc(I)cc1F (stereo not given) | inactive | inactive | inactive | inactive | – | – | – | – | –
2 | C[C@@H]1CCN(C(=O)CC#N)C[C@H]1N(C)c1ncnc2[nH]ccc12 | inactive | inactive | inactive | inactive | inactive | inactive | – | – | –
3 | OC[C@H]1O[C@@H](Oc2cc(O)cc(C=Cc3ccc(O)cc3)c2)[C@H](O)[C@@H](O)[C@H]1O | inactive | 4.69 µM (active) | inactive | – | – | – | inactive | – | –
4 | CCN(CC)CCOc1ccc(C(=C(Cl)c2ccccc2)c2ccccc2)cc1 | inactive | – | – | – | 29.6 µM (active) | – | 18.7 µM (active) | – | –
5 | O=c1cc(N2CCOCC2)oc2c(-c3cccc4c3sc3ccccc34)cccc12 | 20.9 µM (active) | – | 16.6 µM (active) | 5.9 µM (active) | 3.32 µM (active) | – | 5.26 µM (active) | 11.8 µM (active) | –
6 | CC1(C)O[C@H]2C[C@@H]3[C@H]4CCC5=CC(=O)C=C[C@]5(C)[C@@]4(F)[C@@H](O)C[C@]3(C)[C@]2(C(=O)CO)O1 | inactive | inactive | inactive | inactive | – | 0.0118 µM (active) | – | 0.0037 µM (active) | –
7 | CC[C@H]1OC(=O)[C@H](C)[C@@H](O[C@H]2C[C@@](C)(OC)[C@@H](O)[C@H](C)O2)[C@H](C)[C@@H](O[C@@H]2O[C@H](C)C[C@H](N(C)C)[C@@H]2O)[C@](C)(O)C[C@@H](C)CN(C)[C@H](C)[C@@H](O)[C@]1(C)O | inactive | inactive | inactive | inactive | – | – | inactive | inactive | inactive
8 | N#C[C@H]1C[C@H]2C[C@@H]2N1C(=O)[C@@H](N)C12CC3CC(CC(O)(C3)C1)C2 | inactive | inactive | inactive | inactive | – | – | inactive | inactive | 3.72 µM (active)
9 | CO[C@@H](C(=O)N1Cc2[nH]nc(NC(=O)c3ccc(N4CCN(C)CC4)cc3)c2C1)c1ccccc1 | 23.5 µM (active) | – | – | 7.43 µM (active) | 6.62 µM (active) | – | 4.69 µM (active) | 26.4 µM (active) | –
10 | Clc1cc(Cl)cc(CNc2ncncc2-c2ccc3c(c2)OCO3)c1 | 14.8 µM (active) | – | – | – | 11.8 µM (active) | – | 7.43 µM (active) | 16.6 µM (active) | –
11 | OC[C@H]1O[C@@H](n2cnc3c2NC=NC[C@@H]3O)C[C@H]1O | inactive | – | 14.8 µM (active) | inactive | inactive | inactive | inactive | inactive | –
12 | O=c1c(-c2ccc(O)cc2)coc2cc(O[C@@H]3O[C@H](CO)[C@H](O)[C@H](O)[C@H]3O)ccc12 | inactive | inactive | inactive | inactive | – | – | inactive | inactive | 3.72 µM (active)
13 | CC(C)(Cc1ccc2ccccc2c1)NC[C@@H](O)COc1cccc(Cl)c1C#N | inactive | inactive | inactive | inactive | – | – | inactive | inactive | –
14 | C[N+](C)(C)CC(=O)O | inactive | inactive | – | inactive | – | inactive | – | inactive | –
15 | O=c1c(-c2ccc(O)cc2)coc2cc(O)ccc12 | inactive | inactive | – | inactive | – | inactive | inactive | inactive | –
16 | CC#CCn1c(N2CCC[C@@H](N)C2)nc2c1c(=O)n(Cc1nc(C)c3ccccc3n1)c(=O)n2C | inactive | inactive | inactive | inactive | – | – | inactive | inactive | 2.96 µM (active)
17 | O=c1ccn([C@@H]2O[C@H](CO)[C@H](O)[C@H]2O)c(=O)[nH]1 | inactive | inactive | inactive | inactive | – | – | – | – | –
18 | O=c1cc(-c2cccc3c2Sc2ccccc2S3)oc(N2CCOCC2)c1 | 26.4 µM (active) | – | 18.7 µM (active) | – | 5.26 µM (active) | – | 16.6 µM (active) | – | –
19 | O=c1cc(-c2ccccc2)oc2cc(O)cc(O)c12 | inactive | inactive | – | 20.9 µM (active) | – | – | 16.6 µM (active) | 26.4 µM (active) | –
20 | C[C@]12CC[C@@H]3c4ccc(O)cc4CC[C@H]3[C@H]1C[C@@H](O)[C@H]2O | inactive | – | 18.7 µM (active) | – | 2.64 µM (active) | inactive | 18.7 µM (active) | inactive | 9.35 µM (active)
21 | CCCCCCCCCCCC1=C(O)C(=O)C=C(O)C1=O | 20.9 µM (active) | – | 0.264 µM (active) | 2.96 µM (active) | 3.32 µM (active) | – | 3.32 µM (active) | 1.66 µM (active) | 11.8 µM (active)
22 | Cc1nnc(C(C)C)n1C1C[C@H]2CC[C@@H](C1)N2CC[C@H](NC(=O)C1CCC(F)(F)CC1)c1ccccc1 (stereo not given in full) | inactive | – | – | – | 16.6 µM (active) | – | inactive | – | inactive

Row | Compound | Potency [1] | Potency [2] | Potency [3] | Potency [4] | Potency [5] | Potency [6] | Potency [7] | Potency [8] | Potency [9]
23 | COc1ccc(-c2coc3cc(O)cc(O)c3c2=O)cc1 | inactive | – | 18.7 µM (active) | – | inactive | – | – | – | inactive
24 | CC(C)OC(=O)CCCC=CC[C@@H]1[C@H](C=C[C@@H](O)COc2cccc(C(F)(F)F)c2)[C@H](O)C[C@@H]1O | 29.6 µM (active) | – | inactive | inactive | 14.8 µM (active) | – | inactive | inactive | 20.9 µM (active)
25 | Oc1ccc(C2CCN(c3ccnc4ccccc34)CC2)cc1O | 14.8 µM (active) | – | 16.6 µM (active) | – | 9.35 µM (active) | – | 18.7 µM (active) | – | –
26 | NC1CCC(Nc2nc(Nc3ccc(C(=O)N4CCCCC4)cc3)c3ncn(-c4cccc(F)c4)c3n2)CC1 (stereo not given) | inactive | inactive | inactive | inactive | – | inactive | inactive | inactive | inactive
27 | NC(=O)[C@@H](CCC(F)(F)F)N(Cc1ccc(-c2ncon2)cc1F)S(=O)(=O)c1ccc(Cl)cc1 | 16.6 µM (active) | 20.9 µM (active) | inactive | – | – | – | inactive | inactive | –
28 | Cc1cnc(C(=O)O)c[n+]1[O-] | inactive | inactive | inactive | inactive | – | inactive | inactive | inactive | –
29 | O=C(N[C@@H](c1ccccc1)[C@@H]1CCCCN1)c1cccc(C(F)(F)F)c1Cl | inactive | 18.7 µM (active) | inactive | inactive | 14.8 µM (active) | – | – | – | –
30 | O=c1c(O)c(-c2ccc(O)cc2)oc2cc(O)cc(O)c12 | inactive | – | 18.7 µM (active) | 16.6 µM (active) | 20.9 µM (active) | 16.6 µM (active) | 9.35 µM (active) | 13.2 µM (active) | –
31 | O=C(NCc1ccncc1)C12C[C@H]3C[C@@H](C1)CC(c1ccc(Cl)cc1)(C3)C2 | 14.8 µM (active) | – | 9.35 µM (active) | 23.5 µM (active) | 16.6 µM (active) | – | 9.35 µM (active) | 18.7 µM (active) | –
32 | CN1CCN(CCOc2cc(OC3CCOCC3)c3c(Nc4c(Cl)ccc5c4OCO5)ncnc3c2)CC1 | 18.7 µM (active) | – | 18.7 µM (active) | 14.8 µM (active) | 23.5 µM (active) | – | 18.7 µM (active) | 18.7 µM (active) | –
33 | CC(C(=O)O)c1ccc(-c2ccccc2)c(F)c1 (stereo not given) | inactive | 13.2 µM (active) | inactive | inactive | – | – | – | inactive | –
34 | CN(C)CCC=C1c2ccccc2COc2ccc(CC(=O)O)cc21 | inactive | inactive | inactive | – | – | – | inactive | inactive | inactive
35 | Cc1ccc(F)c(NC(=O)Nc2ccc(-c3cccc4[nH]nc(N)c34)cc2)c1 | 14.8 µM (active) | – | 20.9 µM (active) | 4.18 µM (active) | 13.2 µM (active) | – | 10.5 µM (active) | 3.32 µM (active) | 26.4 µM (active)
36 | COc1cccc2c1CCCC2CCCN1CCN(C2CCCCC2)CC1 (stereo not given) | 23.5 µM (active) | – | 18.7 µM (active) | 18.7 µM (active) | 16.6 µM (active) | – | 23.5 µM (active) | – | –
37 | Cc1ccn(-c2ccc(-c3ncco3)cc2)c(=O)c1-c1ccc2nc(N)ncc2c1 | inactive | inactive | – | 13.2 µM (active) | – | 5.26 µM (active) | 14.8 µM (active) | – | inactive
38 | Cc1[nH]c(C=C2C(=O)Nc3ccc(S(=O)(=O)Cc4c(Cl)cccc4Cl)cc32)c(C)c1C(=O)N1CCC[C@H]1CN1CCCC1 | 23.5 µM (active) | – | – | 18.7 µM (active) | 5.9 µM (active) | 1.48 µM (active) | 26.4 µM (active) | 9.35 µM (active) | –
39 | COC(=O)N[C@H](C(=O)N1CCC[C@@H]1c1ncc(-c2ccc(-c3ccc(-c4cnc([C@@H]5CCCN5C(=O)[C@@H](NC(=O)OC)C(C)C)[nH]4)cc3)cc2)[nH]1)C(C)C | 23.5 µM (active) | – | 16.6 µM (active) | 16.6 µM (active) | 20.9 µM (active) | – | – | 23.5 µM (active) | –
40 | Cn1cc(C=C2C(=O)Nc3cccnc32)c2ccccc21 | inactive | inactive | inactive | – | – | – | – | – | –
41 | N#Cc1ccc(NC(=O)Nc2ccccc2Br)c2n[nH]nc12 | inactive | – | 13.2 µM (active) | 20.9 µM (active) | – | – | 14.8 µM (active) | 10.5 µM (active) | –
42 | O=c1c(-c2ccc(O)cc2)coc2cc(OC3O[C@H](CO)[C@H](O)[C@H](O)[C@H]3O)cc(O)c12 (stereo not given in full) | – | – | – | – | 3.72 µM (active) | – | inactive | – | –
43 | C[C@]12CC[C@@H]3c4ccc(O)cc4C[C@@H](CCCCCCCCCS(=O)CCCC(F)(F)C(F)(F)F)[C@H]3[C@H]1CC[C@H]2O (stereo not given in full) | inactive | – | inactive | inactive | – | – | inactive | inactive | –
